# Experimental data published in PubChem BioAssay (EPA / NIEHS).
# Several values for one entry are separate records, joined by “and”; a condition that tells them apart may be missing. Equal entries are not always repeated. Where a structure was tested more than once in an assay, its records may differ in their call. Activity calls are given as the source filed them. How the source made its calls: active means hit-call score of the fitted dose curve at least 0.9, where 1 is the maximum; inactive means score below 0.9.
# Key:
# [1] = molecular target: Nuclear respiratory factor 1 (Homo sapiens) (UniProt Q16656); test: ATG_NRF1_CIS: Attagene CIS-FACTORIAL HepG2 Assay for human Nuclear Respiratory Factor 1 (NRF1) Orphan Gene (AID 2282987); conditions: HepG2 NRF1 cis-element reporter, Attagene multiplex; actives raise or lower the signal
# Sequence of Nuclear respiratory factor 1 (Homo sapiens) (Q16656 whole entry, looked up): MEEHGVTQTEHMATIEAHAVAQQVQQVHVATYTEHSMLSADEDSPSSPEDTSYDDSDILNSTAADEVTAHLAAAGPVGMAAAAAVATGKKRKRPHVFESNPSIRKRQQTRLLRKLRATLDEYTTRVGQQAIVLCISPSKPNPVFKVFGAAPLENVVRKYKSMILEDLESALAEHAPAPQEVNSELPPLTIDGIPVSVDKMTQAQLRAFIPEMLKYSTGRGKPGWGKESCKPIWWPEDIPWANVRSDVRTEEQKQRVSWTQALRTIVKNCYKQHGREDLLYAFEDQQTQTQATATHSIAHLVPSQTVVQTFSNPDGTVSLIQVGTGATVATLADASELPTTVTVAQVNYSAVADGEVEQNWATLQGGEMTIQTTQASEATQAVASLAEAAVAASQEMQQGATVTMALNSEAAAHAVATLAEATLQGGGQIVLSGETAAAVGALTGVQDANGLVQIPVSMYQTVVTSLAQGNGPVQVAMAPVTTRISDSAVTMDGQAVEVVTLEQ
# How it was run: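 HepG2 cells transiently transfected with multiple cis-regulated reporter units, exposed 24 h. Reporter mRNAs measured by RT-PCR, fluorescent labelling, HpaI digestion and capillary electrophoresis; bidirectional fitting against DMSO.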
# [2] = ATG_NFI_CIS: Attagene CIS-FACTORIAL HepG2 Assay for human Nuclear Factor I (NFI) (AID 2282989); conditions: HepG2 cis-regulatory reporter, NFI response element transcription; actives raise or lower the signal
# How it was run: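 HepG2, transient MRTU, 24 h exposure; RNA→cDNA→PCR→FAM label→HpaI→CE fluorescence. Bidirectional fit, DMSO = baseline.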
# [3] = molecular target: Myc proto-oncogene protein (Homo sapiens) (UniProt P01106); test: ATG_Myc_CIS: Attagene CIS-FACTORIAL HepG2 Assay for human Myelocytomatosis (Myc) Proto-Oncogene Transcription Factor (AID 2282990); conditions: HepG2, Attagene cis-reporter transcription factor activity; actives raise or lower the signal
# Sequence of Myc proto-oncogene protein (Homo sapiens) (P01106 whole entry, looked up): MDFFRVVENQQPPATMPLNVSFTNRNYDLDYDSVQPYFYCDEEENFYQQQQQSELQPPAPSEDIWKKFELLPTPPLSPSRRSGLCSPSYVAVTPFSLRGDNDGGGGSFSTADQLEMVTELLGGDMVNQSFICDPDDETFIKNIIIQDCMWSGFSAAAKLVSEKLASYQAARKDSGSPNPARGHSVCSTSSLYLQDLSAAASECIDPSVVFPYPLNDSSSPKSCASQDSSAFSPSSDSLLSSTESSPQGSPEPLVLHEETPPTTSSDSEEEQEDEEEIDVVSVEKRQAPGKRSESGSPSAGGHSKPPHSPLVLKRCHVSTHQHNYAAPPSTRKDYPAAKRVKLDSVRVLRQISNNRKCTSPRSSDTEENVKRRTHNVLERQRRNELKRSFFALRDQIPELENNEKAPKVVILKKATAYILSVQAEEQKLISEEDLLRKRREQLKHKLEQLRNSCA
# How it was run: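 Cells of the HepG2 human liver line bear multiple cis-driven reporter transcription units. Reporter mRNA after 24 h exposure is reverse-transcribed, amplified, labelled and resolved by capillary electrophoresis, with gain- or loss-of-signal fitting relative to DMSO.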
# [4] = ATG_NF_kB_CIS: Attagene CIS-FACTORIAL HepG2 Assay for human Nuclear Factor Kappa B (NF-kB) (AID 2282991); conditions: HepG2 Attagene cis-factorial NF-kB reporter mRNA; actives raise or lower the signal
# How it was run: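 HepG2 cells transfected with cis-promoter-driven reporter units, so endogenous transcription factor activity is measured. Reporter mRNA quantified 24 h after dosing by RT-PCR and capillary electrophoresis, with bidirectional fitting against DMSO.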
# [5] = ATG_NRF2_ARE_CIS: Attagene CIS-FACTORIAL HepG2 Assay for human Nuclear Factor Erythroid 2 Related Factor 2 (NFR2) response to Antioxidant Response Elements (ARE) (AID 2282992); conditions: HepG2 Attagene ARE/NRF2 reporter, transcription factor activity; actives raise or lower the signal;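 on AC50: reporter mRNA level measured by RT-PCR and capillary electrophoresis fluorescence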
# How it was run: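 Fluorescence intensity of reporter-specific cDNA fragments, separated by capillary electrophoresis, reflects mRNA induction in transfected HepG2 cells at 24 h. Activity is fitted bidirectionally, DMSO serving as baseline.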
# [6] = ATG_Oct_MLP_CIS: Attagene CIS-FACTORIAL HepG2 Assay for human Octamer-Binding Transcription Factor (Oct) (AID 2282993); conditions: HepG2 Attagene cis-factorial Oct reporter, mRNA; actives raise or lower the signal
# How it was run: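 Multiplexed cis-reporter assay in human liver HepG2 cells, 24 h incubation. Reporter RNA amplified and labelled, then resolved by capillary electrophoresis; DMSO serves as negative control and baseline.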
# [7] = molecular target: Cellular tumor antigen p53 (Homo sapiens) (UniProt P04637); test: ATG_p53_CIS: Attagene CIS-FACTORIAL HepG2 Assay for human p53 Transcription Factor (AID 2282994); conditions: HepG2 p53 cis-element reporter, Attagene mRNA; actives raise or lower the signal
# Sequence of Cellular tumor antigen p53 (Homo sapiens) (P04637 whole entry, looked up): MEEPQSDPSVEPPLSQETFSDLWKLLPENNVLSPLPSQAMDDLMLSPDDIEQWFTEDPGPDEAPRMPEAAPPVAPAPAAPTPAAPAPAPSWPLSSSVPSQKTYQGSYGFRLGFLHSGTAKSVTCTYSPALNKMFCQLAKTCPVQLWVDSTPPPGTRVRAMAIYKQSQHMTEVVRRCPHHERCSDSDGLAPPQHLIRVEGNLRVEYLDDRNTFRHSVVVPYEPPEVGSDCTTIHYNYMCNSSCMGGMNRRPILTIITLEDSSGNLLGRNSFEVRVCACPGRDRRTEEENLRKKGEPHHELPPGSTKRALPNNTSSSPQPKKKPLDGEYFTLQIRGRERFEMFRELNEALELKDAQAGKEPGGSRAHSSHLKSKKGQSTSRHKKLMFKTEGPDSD
# How it was run: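 Transiently transfected HepG2 (multiple cis reporter transcription units); exposure 24 h; reporter RNA via RT-PCR, 6-FAM extension, 2 h HpaI digest at 37 C, CE detection; DMSO baseline.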
# [8] = BSK_3C_TissueFactor: BioMAP Diversity Plus: 3C Assay for Tissue Factor Biomarker Activity (AID 2282997); conditions: BioMAP 3C HUVEC, tissue factor biomarker readout; actives raise or lower the signal
# How it was run: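 In this endothelial system, HUVEC are treated for 24 h and Tissue Factor is assessed by ELISA, normalised to DMSO.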
# [9] = BSK_3C_uPAR: BioMAP Diversity Plus: 3C Assay for Urokinase-type plasminogen activator receptor (uPAR) Biomarker Activity (AID 2282998); conditions: BioMAP 3C HUVEC, uPAR biomarker ELISA; actives raise or lower the signal
# How it was run: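 Dose primary human umbilical vein endothelial cells, incubate 24 h, measure cell-surface uPAR by ELISA, then fit the signal in both directions against the DMSO negative control.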
# [10] = BSK_3C_VCAM1: BioMAP Diversity Plus: 3C Assay for Vascular cell adhesion molecule 1 (VCAM1) Biomarker Activity (AID 2282999); conditions: BioMAP 3C HUVEC, VCAM1 ELISA, cytokine-stimulated; actives raise or lower the signal
# How it was run: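 Activity fitted in both directions relative to DMSO, with ELISA measurement of the surface marker on primary HUVEC (3C) at 24 h post-treatment; parallel SRB staining (0.1% SRB, TCA-fixed, 560 nm) flagged overt cytotoxicity.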
SMILES,outcome [1],outcome [2],outcome [3],outcome [4],outcome [5],outcome [6],outcome [7],outcome [8],outcome [9],outcome [10],AC50 [5],AC50 [8],AC50 [9],AC50 [10],AC50 [4],AC50 [1],AC50 [2],AC50 [7],AC50 [6]
O=C(O)C(F)(F)C(F)(F)OC(F)(F)F,inactive,inactive,inactive,inactive,inactive,inactive,inactive,inactive,inactive,inactive,,,,,,,,,
FC(F)(F)C(F)(F)C(F)(F)C(F)(F)C(F)(F)C(F)(F)C(F)(F)I,inactive,inactive,inactive,inactive,inactive,inactive,inactive,inactive,inactive,inactive,,,,,,,,,
FC(F)(F)C(F)(F)C(F)(F)C(F)(F)C(F)(F)C(F)(F)C(F)(F)C(F)(F)F,inactive,inactive,inactive,inactive,inactive,inactive,inactive,inactive,inactive,inactive,,,,,,,,,
O=S(=O)(OCC(F)F)C(F)(F)F,inactive,inactive,inactive,inactive,inactive,inactive,inactive,inactive,inactive,inactive,,,,,,,,,
FC(F)(F)C(F)(F)C(F)(F)C(F)(F)CCI,inactive,inactive,inactive,inactive,inactive,,inactive,inactive,inactive,inactive,79.7 µM (active),,,,,,,,
OCCCC(F)(F)C(F)(F)C(F)(F)F,inactive,inactive,inactive,inactive,inactive,inactive,inactive,inactive,inactive,inactive,,,,,,,,,
FC(F)(I)C(F)(F)C(F)(F)C(F)(F)I,inactive,inactive,inactive,inactive,,inactive,inactive,,,,33.4 µM (active),44.1 µM (active) and 42 µM (active) and 56.5 µM (active),51.2 µM (active) and 53.9 µM (active) and 47.1 µM (active),49.9 µM (active) and 48.3 µM (active) and 57.1 µM (active),,,,,
O=C(O)C=C(C(F)(F)F)C(F)(F)F,inactive,inactive,inactive,inactive,,,inactive,inactive,inactive,,1.89 µM (active) and 3.02 µM (active),,,22.4 µM (active) and 8.91 µM (active),68.2 µM (active),,,,
FC1CC(F)(F)C(F)(F)C1(F)F (centres undefined),inactive,inactive,inactive,inactive,inactive,inactive,inactive,inactive,inactive,inactive,,,,,,,,,
CCCCCCCOC(=O)c1ccccc1C(=O)OCCCCCCC,inactive,inactive,inactive,inactive,inactive,inactive,inactive,inactive,inactive,inactive,,,,,,,,,
FC(F)(F)C(F)(F)C(F)(F)N(C(F)(F)C(F)(F)C(F)(F)F)C(F)(F)C(F)(F)C(F)(F)F,inactive,inactive,inactive,inactive,inactive,inactive,inactive,inactive,inactive,inactive,,,,,,,,,
OC[C@@H](O)[C@@H](O)[C@H](O)[C@@H](O)CO,inactive,inactive,inactive,inactive,inactive,inactive,inactive,,,,,,,,,,,,
FC(F)(F)C(F)(F)C(F)(F)C(F)(F)C(F)(F)C(F)(F)C(F)(F)C(F)(F)CCS,inactive,inactive,inactive,inactive,inactive,inactive,inactive,inactive,inactive,inactive,,,,,,,,,
CC(=O)Nc1ccc(N=Nc2cc(C)ccc2O)cc1,,inactive,inactive,inactive,,inactive,inactive,inactive,inactive,,1.42 µM (active),,,2.69 µM (active),,27.1 µM (active),,,
O=C(O)C(F)(F)C(F)(F)C(F)(F)F,inactive,inactive,inactive,inactive,inactive,inactive,inactive,inactive,inactive,inactive,,,,,,,,,
N=C(N)C(F)(F)C(F)(F)C(F)(F)C(F)(F)C(F)(F)C(F)(F)C(F)(F)F,inactive,,inactive,inactive,,inactive,,inactive,inactive,,125 µM (active),,,24.1 µM (active) and 15 µM (active),,,271 µM (active),88.9 µM (active),
C(=C(c1ccccc1)c1ccccc1)c1ccccc1,inactive,inactive,inactive,inactive,,inactive,inactive,,,,25.2 µM (active),,,,,,,,
COC(=O)CCC(F)(F)C(F)(F)C(F)(F)C(F)(F)F,inactive,inactive,inactive,inactive,inactive,inactive,inactive,inactive,inactive,inactive,,,,,,,,,
CNC(=S)NC,inactive,inactive,inactive,inactive,inactive,inactive,inactive,,,,,,,,,,,,
O=C(O)C(F)(F)C(F)(F)C(F)(F)C(F)(F)C(F)(F)C(F)(F)C(F)(F)C(F)(F)Cl,inactive,inactive,inactive,inactive,inactive,,,inactive,inactive,,12.7 µM (active),54.4 µM (active),44.9 µM (active),48.7 µM (active),,,,57.7 µM (active) and 69.5 µM (active),50 µM (active) and 57.9 µM (active)
